# Experimental data published in the supplement of paper PMC6555819.
# Legend:
# Assay in all cases: PBM binding z-score (relative to random genomic background probes); higher = stronger binding; sequences stand for … in GC…GCGATTGACAGCGTAGAATGAAGG
# [1] = system: FXR:RXRa (NR concentration 270 nM, RXRa partner concentration 90 nM)
# Summary of the method: (§1)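 Binding z-scores take random background probes as their reference. They come from custom Agilent 4×180K protein-binding microarrays incubated 1 h with ligand-free nuclear receptor dimers, with antibodies against each partner (one per run) detecting binding. Scanned fluorescence was regression-normalized.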
# [2] = system: LXRa:RXRa (NR concentration 270 nM, RXRa partner concentration 90 nM)
# Summary of the method: as §1
# [3] = system: LXRa homodimer (NR concentration 270 nM)
# Summary of the method: as §1
# [4] = system: LXRb:RXRa (NR concentration 270 nM, RXRa partner concentration 90 nM)
# Summary of the method: as §1
# [5] = system: LXRb homodimer (NR concentration 270 nM)
# Summary of the method: as §1
# [6] = system: PPARa:RXRa (NR concentration 270 nM, RXRa partner concentration 90 nM)
# Summary of the method: as §1
# [7] = system: PPARg:RXRa (NR concentration 180 nM, RXRa partner concentration 90 nM)
# Summary of the method: as §1
# [8] = system: PPARg:RXRa 270nM:90nM, anti-RXR (NR concentration 270 nM, RXRa partner concentration 90 nM)
# Summary of the method: as §1
# [9] = system: PPARg:RXRa 30nM:10nM, anti-RXR (NR concentration 30 nM, RXRa partner concentration 10 nM)
# Summary of the method: as §1
# [10] = system: PPARg:RXRa 90nM:30nM, anti-RXR (NR concentration 90 nM, RXRa partner concentration 30 nM)
# Summary of the method: as §1
# [11] = system: PPARg:RXRa DBDmut IVT, anti-RXR (DBD mutation: RXRa K156A/R161A, NR concentration 270 nM, RXRa partner concentration 90 nM)
# Summary of the method: as §1
# [12] = system: PPARg:RXRa IVT, anti-PPARg (NR concentration 270 nM, RXRa partner concentration 90 nM)
# Summary of the method: as §1
# [13] = system: PPARg DBDmut:RXRa IVT, anti-PPARg (DBD mutation: PPARg1 K132A/R137A, NR concentration 270 nM, RXRa partner concentration 90 nM)
# Summary of the method: as §1
# [14] = system: PPARg DBDmut IVT, anti-PPARg (DBD mutation: PPARg1 K132A/R137A, NR concentration 270 nM)
# Summary of the method: as §1
# [15] = system: PPARg homodimer (NR concentration 180 nM)
# Summary of the method: as §1
# [16] = system: PXR:RXRa (NR concentration 270 nM, RXRa partner concentration 90 nM)
# Summary of the method: as §1
# [17] = system: PXR homodimer (NR concentration 270 nM)
# Summary of the method: as §1
# [18] = system: RARa:RXR (NR concentration 270 nM, RXRa partner concentration 90 nM)
# Summary of the method: as §1
# [19] = system: RARa homodimer (NR concentration 270 nM)
# Summary of the method: as §1
# [20] = system: RARb:RXRa (NR concentration 270 nM, RXRa partner concentration 90 nM)
# Summary of the method: as §1
Sequence,PBM binding z-score [1],PBM binding z-score [2],PBM binding z-score [3],PBM binding z-score [4],PBM binding z-score [5],PBM binding z-score [6],PBM binding z-score [7],PBM binding z-score [8],PBM binding z-score [9],PBM binding z-score [10],PBM binding z-score [11],PBM binding z-score [12],PBM binding z-score [13],PBM binding z-score [14],PBM binding z-score [15],PBM binding z-score [16],PBM binding z-score [17],PBM binding z-score [18],PBM binding z-score [19],PBM binding z-score [20]
CCTACTGGGACATCAGGTCATTGATATCAACGTT,1.42,1.88,2.8,2.06,0.52,2.67,2.46,3.36,1.61,3.06,4.19,4.32,0.344,0.76,1.84,1.82,1.56,2.04,0.755,1.99
ATCGAAAGGTCGACGAGGTTAGTATACACCGTTT,4.41,3.75,0.309,3.11,0.782,4.33,2.6,3.04,0.863,2.24,0.568,1.88,1.2,0.625,1.24,4.03,2.16,3.97,0.691,3.86
CCGAGTAGGATATGGGGCATTCAGGCAACGGTGA,-0.328,-0.279,-0.104,-0.307,-0.496,1.11,1.26,2.01,0.579,1.45,2.05,2.81,-0.179,-0.813,0.55,-0.236,-0.112,-0.0398,0.174,-0.0937
TGAATGAGGATAAAGATCAGGGAACGTGGCGTCG,0.0362,-0.419,-0.157,-0.514,-0.0964,1.03,1.87,3.78,2.17,3.5,-0.598,0.0508,-0.331,-0.373,-0.144,-0.614,-0.0385,-0.537,-0.101,-0.238
CGTCCAAGGTCAATGCTACGTCAGTGAAAGCATT,6.6,4.58,0.394,3.37,0.412,4.89,3.32,4.18,1.44,3.3,3.21,3.16,1.41,-0.403,2.71,3.7,0.586,3.85,0.867,4.96
TCAAATAGGTAAACAGGTGAAAGTCCGTAAGTTA,0.954,0.935,0.164,0.968,-0.112,2.28,2.64,3.76,4.64,4.28,4.13,3.99,0.833,0.995,1.07,0.682,0.0929,1.16,1.7,0.892
CGTCCAAGGACAAGGTCAGTGAAAGAGACTCGAA,1.56,1.45,-0.433,1.46,-0.506,2.39,0.883,1.23,-0.0239,0.648,0.434,0.71,-0.797,-1.03,1.03,1.61,0.632,2.38,-0.259,3.93
AGTCAAAGTTAATCTAGGTAACGTAAGATATGCT,0.59,0.213,-0.267,-0.245,-0.44,1.29,1.78,1.41,0.619,0.829,2.39,4.39,1.49,1.19,-0.261,-0.201,0.136,0.155,0.301,0.39
CGAACTAGGCCAAGGACAGTGAATCTCCGCACGC,-0.241,-0.713,-0.191,-0.883,-0.975,1.04,1.69,1.53,-0.0892,0.672,6.24,4.83,0.31,-0.452,-0.431,-0.557,-0.632,-0.45,-0.416,0.81
GCTATTTGTTGAAAGGGCAACCGAATGATTCTCG,0.484,0.768,0.386,0.834,0.261,1.37,0.764,1.88,0.957,1.46,0.563,0.804,0.209,0.611,1.53,0.686,0.462,1.01,1.45,1.98
AGAACTAGGGCACGCTGAGTTGATAGCAGAGTAG,-0.159,-0.0416,-0.762,-0.394,-0.896,3.01,5.21,4.47,1.85,3.37,8.03,7.98,3.17,2.05,0.0464,0.214,-0.312,-0.11,-0.599,1.58
GCATATAGGTAATACACGGTGAAAGTCCGATTGT,0.145,0.988,0.163,-0.0915,-0.496,0.9,0.912,0.806,0.349,0.684,3.87,2.67,0.895,1.01,0.267,0.213,0.115,0.564,0.666,-0.0307
CCTAACAGGCCAGGGTCACTCAAGCATTTCGCTT,2.05,1.86,-0.195,2.38,-0.349,3.2,0.798,1.41,-0.181,0.356,0.296,0.882,-0.338,-0.618,1.4,2.58,-0.222,3.26,0.384,2.85
TCTTGTAGATCAGCAGTTTAAGAAAGCTGGCCAA,0.068,-0.0226,-0.271,0.182,-0.0391,0.33,-0.762,1.27,2.68,2.09,1.44,0.0506,0.167,0.0418,-0.0273,0.249,-0.18,0.328,0.193,-0.0976
